The record followed here is PubChem BioAssay (Tox21).

Experiment [1] concerns the target Nuclear receptor subfamily 1 group I member 2 (Homo sapiens) (UniProt O75469). In words: Human pregnane X receptor (PXR) small molecule agonists, qHTS assay (AID 1346982). Also: nearly all actives have a fitted effect of over 35% in size. Also: potency is read from the fitted curve at half-maximal effect. Summed up: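 Agonist mode qHTS: PXR-Luc HepG2 cells plated 5 hr before DMSO-dissolved compounds were pinned in, cultured 24 hr at 37 C, 5% CO2; ONE-Glo luminescence readout.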
The target of experiment [2] is Cytochrome P450 2D6 (Homo sapiens) (UniProt P10635). In words: Cytochrome P450 Family 2 Subfamily D Member 6 (CYP2D6) small molecule antagonists: luciferase reporter qHTS assay (AID 1671196). Also: nearly all actives have a fitted effect of over 50% in size. Also: potency is read from the fitted curve at half-maximal effect. In outline: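 P450-Glo format: CYP2D6 converts a proluciferin substrate to luciferin in an NADPH-driven reaction lasting 1 h at room temperature. Light output, proportional to CYP2D6 activity, reflects interference by test chemicals.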
Cytochrome P450 2D6 (Homo sapiens), sequence (P10635 whole entry, looked up): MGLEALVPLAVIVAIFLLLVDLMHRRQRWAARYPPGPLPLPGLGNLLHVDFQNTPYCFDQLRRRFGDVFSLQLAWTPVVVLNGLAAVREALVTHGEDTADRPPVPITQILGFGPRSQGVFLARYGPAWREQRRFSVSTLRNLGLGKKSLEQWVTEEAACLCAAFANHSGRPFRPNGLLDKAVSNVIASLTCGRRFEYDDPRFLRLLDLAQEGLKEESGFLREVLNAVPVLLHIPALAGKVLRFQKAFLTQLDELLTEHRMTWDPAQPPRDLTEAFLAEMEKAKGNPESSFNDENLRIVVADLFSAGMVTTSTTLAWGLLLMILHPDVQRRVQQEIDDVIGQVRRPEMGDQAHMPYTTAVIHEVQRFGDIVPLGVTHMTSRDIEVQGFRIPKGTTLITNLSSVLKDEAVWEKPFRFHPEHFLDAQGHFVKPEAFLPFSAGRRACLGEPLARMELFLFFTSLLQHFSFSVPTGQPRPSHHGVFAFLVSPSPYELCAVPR

The target in experiment [3] is Cytochrome P450 2C9 (Homo sapiens) (UniProt P11712). In words: Cytochrome P450 Family 2 Subfamily C Member 9 (CYP2C9) small molecule antagonists: luciferase reporter qHTS assay (AID 1671198). Also: nearly all actives have a fitted effect of over 50% in size. Also: potency is read from the fitted curve at half-maximal effect. Summed up: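 CYP2C9 activity was measured with a P450-Glo proluciferin substrate. Enzyme–substrate mix was held with compound for 10 min at room temperature, then NADPH regeneration solution was added for 1 h at 37C. Luciferin product was read as luminescence.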
Cytochrome P450 2C9 (Homo sapiens), sequence (P11712 whole entry, looked up): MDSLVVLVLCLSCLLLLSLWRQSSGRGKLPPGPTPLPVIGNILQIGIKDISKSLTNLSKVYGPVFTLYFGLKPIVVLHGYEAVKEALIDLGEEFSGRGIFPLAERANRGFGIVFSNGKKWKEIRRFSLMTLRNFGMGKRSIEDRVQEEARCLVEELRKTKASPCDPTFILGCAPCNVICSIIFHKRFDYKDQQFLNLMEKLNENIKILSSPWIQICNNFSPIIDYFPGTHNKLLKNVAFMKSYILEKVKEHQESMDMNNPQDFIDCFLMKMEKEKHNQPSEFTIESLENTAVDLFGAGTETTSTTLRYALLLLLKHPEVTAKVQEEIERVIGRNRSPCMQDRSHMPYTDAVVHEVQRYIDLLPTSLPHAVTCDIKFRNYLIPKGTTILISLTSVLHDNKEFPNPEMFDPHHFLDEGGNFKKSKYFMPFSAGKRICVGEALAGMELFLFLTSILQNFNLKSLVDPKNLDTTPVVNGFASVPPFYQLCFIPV

The target of experiment [4] is Voltage-gated inwardly rectifying potassium channel KCNH2 (Homo sapiens) (UniProt Q12809). Description: Human Ether-a-go-go-Related Gene (hERG) channel small molecule antagonists: fluorescence cell-based qHTS assay (AID 1671200).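 Also: hERG-expressing U2OS cells given a thallium stimulus after FluxOR II dye loading; series mostly up to about 77 µM; nearly all actives have a fitted effect of over 50% in size.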 In outline:
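hERG-U2OS cells plated overnight at 37 C, loaded with FluxOR II dye 1 h at RT in dark; after 10 min, thallium stimulus added. Fluorescence (480/540 nm) read kinetically for 2 min at 1 s intervals.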

Experiment [5] concerns the target Cytochrome P450 3A4 (Homo sapiens) (UniProt P08684). In words: Cytochrome P450 Family 3 Subfamily A Member 4 (CYP3A4) small molecule antagonists: luciferase reporter qHTS assay (AID 1671201). Also: nearly all actives have a fitted effect of over 50% in size. Also: potency is read from the fitted curve at half-maximal effect. In outline:
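P450-Glo CYP3A4 luminescent assay: compounds preincubated 10 min at room temperature with enzyme and proluciferin substrate, NADPH regeneration added, 1 h room-temperature reaction, stopped with luciferin detection reagent; luminescence read after 20 min. Ketoconazole positive control.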

Experiment [6] addresses Cytochrome P450 1A2 (Homo sapiens) (UniProt P05177). Description: Cytochrome P450 Family 1 Subfamily A Member 2 (CYP1A2) small molecule antagonists: luciferase reporter qHTS assay (AID 1671199). Also: nearly all actives have a fitted effect of over 50% in size. Also: potency is read from the fitted curve at half-maximal effect. In outline:
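Inhibition of CYP1A2 conversion of proluciferin to luciferin, detected by luminescence. Reaction run 1 h at room temperature with NADPH regeneration after brief compound preincubation.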

For experiment [7], the target named is Cytochrome P450 2C19 (Homo sapiens) (UniProt P33261). In words: Cytochrome P450 Family 2 Subfamily C Member 19 (CYP2C19) small molecule antagonists: luciferase reporter qHTS assay (AID 1671197). Also: nearly all actives have a fitted effect of over 65% in size. Also: potency is read from the fitted curve at half-maximal effect. Summed up: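 First, compounds are pinned into enzyme-substrate mix and held 10 min at room temperature. Second, NADPH regeneration solution is added and plates incubate 1 h at 37C. Third, detection reagent is added and luminescence read after 20 min.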
Cytochrome P450 2C19 (Homo sapiens), sequence (P33261 whole entry, looked up): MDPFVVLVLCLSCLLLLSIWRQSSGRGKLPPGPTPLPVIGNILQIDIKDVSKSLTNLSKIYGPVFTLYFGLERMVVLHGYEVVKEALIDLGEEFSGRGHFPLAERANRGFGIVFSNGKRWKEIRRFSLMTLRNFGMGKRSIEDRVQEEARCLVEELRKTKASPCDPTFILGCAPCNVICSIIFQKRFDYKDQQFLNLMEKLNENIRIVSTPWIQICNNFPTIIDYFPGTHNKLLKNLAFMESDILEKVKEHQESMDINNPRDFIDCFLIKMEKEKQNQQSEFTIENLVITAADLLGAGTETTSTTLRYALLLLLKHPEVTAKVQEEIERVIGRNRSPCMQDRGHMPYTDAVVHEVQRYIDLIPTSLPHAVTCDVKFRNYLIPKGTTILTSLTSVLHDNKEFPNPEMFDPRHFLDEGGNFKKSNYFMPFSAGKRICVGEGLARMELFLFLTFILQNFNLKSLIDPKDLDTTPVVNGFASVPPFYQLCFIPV

For experiment [8], the target named is Nuclear receptor subfamily 1 group I member 2 (Rattus norvegicus) (UniProt Q9R1A7). Description: Rat pregnane X receptor (rPXR) activation by small molecules, qHTS assay (AID 1346983). Also: nearly all actives have a fitted effect of over 20% in size. The conditions noted are these: rPXR luciferase reporter cells, One-Glo luminescence, 24 h; stronger effect = higher value. Summed up:
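Cell-based rPXR luciferase reporter assay, 2,000 cells per well, rested 5hr at 37 C before compound addition in DMSO, then 24 hr at 37 C. One-Glo reagent was added and luminescence read after 30 min at room temperature.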

Structures are written as SMILES. Records with an inconclusive call do not appear. A number with no mark means an inactive call. Calls of active or inactive are those of the source. Calls follow the shape of the dose curve; as a rule, active = well fitted curve in the direction sought with a large enough effect in the repeat runs; inconclusive = weak or mixed curves; inactive = no such curve, though single readings can be large; an effect the other way counts as inactive or inconclusive.
% is scaled to controls: 0 for no effect and ±100 for the full control effect.

Cytochrome P450 3A4 (Homo sapiens), sequence (P08684 whole entry, looked up): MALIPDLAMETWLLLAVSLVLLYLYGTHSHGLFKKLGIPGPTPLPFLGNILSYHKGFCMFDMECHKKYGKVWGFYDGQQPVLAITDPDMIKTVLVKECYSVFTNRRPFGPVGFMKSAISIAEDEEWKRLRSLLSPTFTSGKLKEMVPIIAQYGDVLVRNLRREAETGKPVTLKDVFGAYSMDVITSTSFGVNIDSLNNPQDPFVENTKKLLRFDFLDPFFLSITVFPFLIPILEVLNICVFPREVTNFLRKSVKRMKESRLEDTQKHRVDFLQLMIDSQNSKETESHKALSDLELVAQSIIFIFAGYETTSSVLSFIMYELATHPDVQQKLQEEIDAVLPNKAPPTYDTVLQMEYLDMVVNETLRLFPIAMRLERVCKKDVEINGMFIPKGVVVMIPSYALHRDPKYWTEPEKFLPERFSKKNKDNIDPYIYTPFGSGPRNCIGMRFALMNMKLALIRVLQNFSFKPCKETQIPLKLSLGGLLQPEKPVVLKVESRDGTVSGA
Voltage-gated inwardly rectifying potassium channel KCNH2 (Homo sapiens), sequence (Q12809 whole entry, looked up): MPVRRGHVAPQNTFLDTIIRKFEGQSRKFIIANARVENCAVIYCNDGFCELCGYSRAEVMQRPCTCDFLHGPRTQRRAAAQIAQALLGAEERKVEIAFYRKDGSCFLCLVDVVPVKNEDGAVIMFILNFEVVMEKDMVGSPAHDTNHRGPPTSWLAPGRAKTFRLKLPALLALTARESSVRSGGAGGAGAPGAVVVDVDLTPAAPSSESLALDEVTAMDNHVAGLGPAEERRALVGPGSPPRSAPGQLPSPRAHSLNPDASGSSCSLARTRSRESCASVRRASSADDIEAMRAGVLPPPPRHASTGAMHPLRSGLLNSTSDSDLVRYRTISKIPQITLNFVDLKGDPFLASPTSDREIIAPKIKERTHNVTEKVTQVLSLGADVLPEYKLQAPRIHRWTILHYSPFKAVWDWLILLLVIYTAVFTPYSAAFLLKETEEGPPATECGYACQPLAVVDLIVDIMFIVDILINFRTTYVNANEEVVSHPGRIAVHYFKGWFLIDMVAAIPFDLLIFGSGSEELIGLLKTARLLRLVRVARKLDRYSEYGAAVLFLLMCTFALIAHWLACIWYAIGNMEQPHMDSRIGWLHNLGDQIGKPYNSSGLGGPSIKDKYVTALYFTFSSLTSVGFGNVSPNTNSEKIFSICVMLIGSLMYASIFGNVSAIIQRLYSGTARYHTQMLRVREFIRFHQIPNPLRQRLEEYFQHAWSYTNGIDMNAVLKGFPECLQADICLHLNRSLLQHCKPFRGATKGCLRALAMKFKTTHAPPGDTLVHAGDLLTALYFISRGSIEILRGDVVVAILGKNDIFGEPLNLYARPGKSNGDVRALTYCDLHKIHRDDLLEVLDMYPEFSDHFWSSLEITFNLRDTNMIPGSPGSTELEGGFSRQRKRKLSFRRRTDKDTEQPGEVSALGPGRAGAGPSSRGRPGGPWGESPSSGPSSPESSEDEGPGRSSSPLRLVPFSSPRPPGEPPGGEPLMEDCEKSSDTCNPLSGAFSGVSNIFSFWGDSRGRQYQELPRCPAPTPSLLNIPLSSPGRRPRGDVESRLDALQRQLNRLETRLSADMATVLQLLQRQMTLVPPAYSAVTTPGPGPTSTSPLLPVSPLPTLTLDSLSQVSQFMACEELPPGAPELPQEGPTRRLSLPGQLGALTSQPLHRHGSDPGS
Cytochrome P450 1A2 (Homo sapiens), sequence (P05177 whole entry, looked up): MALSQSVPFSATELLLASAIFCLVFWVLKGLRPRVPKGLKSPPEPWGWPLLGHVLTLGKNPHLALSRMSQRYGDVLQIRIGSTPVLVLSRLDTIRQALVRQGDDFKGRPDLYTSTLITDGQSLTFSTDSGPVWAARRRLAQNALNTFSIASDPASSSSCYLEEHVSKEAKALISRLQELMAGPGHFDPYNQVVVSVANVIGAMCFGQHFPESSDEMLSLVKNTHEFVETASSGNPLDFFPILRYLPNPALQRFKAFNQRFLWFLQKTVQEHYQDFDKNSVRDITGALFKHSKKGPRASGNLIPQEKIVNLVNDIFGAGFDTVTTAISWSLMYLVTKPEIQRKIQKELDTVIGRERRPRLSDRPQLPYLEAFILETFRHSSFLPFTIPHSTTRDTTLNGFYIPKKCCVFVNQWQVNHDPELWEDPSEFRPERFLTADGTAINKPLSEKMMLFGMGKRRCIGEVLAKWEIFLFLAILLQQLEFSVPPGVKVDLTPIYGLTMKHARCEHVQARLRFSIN
Nuclear receptor subfamily 1 group I member 2 (Homo sapiens), sequence (O75469 whole entry, looked up): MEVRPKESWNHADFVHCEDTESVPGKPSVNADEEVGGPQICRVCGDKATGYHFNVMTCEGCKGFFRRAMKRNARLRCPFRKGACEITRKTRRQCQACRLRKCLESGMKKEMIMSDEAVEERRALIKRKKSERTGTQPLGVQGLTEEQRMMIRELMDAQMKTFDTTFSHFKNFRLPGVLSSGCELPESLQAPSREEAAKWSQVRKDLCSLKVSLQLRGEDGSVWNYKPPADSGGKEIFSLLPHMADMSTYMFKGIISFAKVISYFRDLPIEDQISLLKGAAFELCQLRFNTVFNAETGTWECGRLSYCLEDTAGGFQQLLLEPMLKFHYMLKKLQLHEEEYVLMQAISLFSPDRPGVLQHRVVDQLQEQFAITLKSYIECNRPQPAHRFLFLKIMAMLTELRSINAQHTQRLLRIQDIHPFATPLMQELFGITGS
Nuclear receptor subfamily 1 group I member 2 (Rattus norvegicus), sequence (Q9R1A7 whole entry, looked up): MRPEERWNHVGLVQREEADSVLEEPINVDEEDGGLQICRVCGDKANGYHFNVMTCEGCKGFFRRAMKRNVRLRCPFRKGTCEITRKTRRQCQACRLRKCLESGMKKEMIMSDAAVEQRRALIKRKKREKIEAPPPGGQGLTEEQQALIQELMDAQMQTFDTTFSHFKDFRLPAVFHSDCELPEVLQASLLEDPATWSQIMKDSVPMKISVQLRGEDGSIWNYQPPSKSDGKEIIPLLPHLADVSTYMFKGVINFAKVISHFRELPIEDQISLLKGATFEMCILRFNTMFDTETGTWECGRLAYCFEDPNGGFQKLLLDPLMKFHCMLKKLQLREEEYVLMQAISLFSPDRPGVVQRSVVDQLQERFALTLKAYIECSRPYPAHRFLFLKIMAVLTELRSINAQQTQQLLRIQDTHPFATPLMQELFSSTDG

For `C[C@H]1[C@@H](c2ccccc2)NC(=O)N1C`, the Potency result in experiment [1], in experiment [2], in experiment [3], in experiment [4] and in experiment [5] was “inactive” each time.
Consider `CC1=C(O)C(=O)C(C)O1` (centres undefined), for which the Potency result in experiment [1], in experiment [2], in experiment [3] and in experiment [4] was “inactive” throughout. In experiment [6], the Potency was 28.9 µM (active).
In the case of `C/C(=C1\CCOC(=O)S1)N(C=O)Cc1cnc(C)nc1N`, the Potency result in experiment [1], in experiment [3], in experiment [6] and in experiment [4] was “inactive” in each case. Further, the Potency in experiment [2] was 13.8 µM (active).
For the molecule `CO[C@@]1(NC(=O)Cc2cccs2)C(=O)N2C(C(=O)O)=C(COC(N)=O)CS[C@@H]21`, the Potency entry in experiment [1], in experiment [2], in experiment [7], in experiment [4] and in experiment [5] was “inactive” in each case.
On to `CC(=O)CCc1ccc(OC(C)=O)cc1`, for which the Potency result in experiment [1], in experiment [2], in experiment [4] and in experiment [5] was “inactive” throughout. In experiment [6], the Potency is 31.7 µM (active).
`CCCCCc1cccc(=O)o1`: the Potency result in experiment [1], in experiment [2] and in experiment [4] was “inactive” in each case.
Consider `CCCCCCCCCCCCCCCCCC#N`, for which the Potency result in experiment [1], in experiment [2], in experiment [3], in experiment [6], in experiment [4] and in experiment [5] was “inactive” in each case.
`COc1nc(N)nc2nc[nH]c12`: the Potency result in experiment [1] and in experiment [4] was “inactive” each time. Besides, the results for the Potency in experiment [2] and in experiment [6] were 10 µM (active) and 17.9 µM (active), respectively.
Turning to `COC(=O)CCCCC(CCSS/C(CCO)=C(\C)N(C=O)Cc1cnc(C)nc1N)SC(C)=O` (centres undefined), the Potency result in experiment [1], in experiment [2], in experiment [3], in experiment [6] and in experiment [4] was “inactive” each time.
Take `O=Cc1cc2ccccc2o1`: the Potency entry in experiment [1], in experiment [2], in experiment [3] and in experiment [4] was “inactive” each time. Also, in experiment [6], the Potency was 31.7 µM (active).
As for `CC(O)CC(C)O` (centres undefined), the Potency result in experiment [1], in experiment [2], in experiment [7], in experiment [4] and in experiment [5] was “inactive” each time.
Regarding `CCC(C)C(C)=O` (centres undefined), the Potency result in experiment [1], in experiment [3], in experiment [4] and in experiment [5] was “inactive” throughout. Moreover, the Potency in experiment [2] was 34.8 µM (active).
On to `[O-][n+]1cccc(/C(Cl)=N/OC[C@@H](O)CN2CCCCC2)c1`, for which the Potency result in experiment [1], in experiment [3] and in experiment [4] was “inactive” in each case. In experiment [2], the Potency is 15.5 µM (active).
Consider `OC1OCCOC1O` (centres undefined), for which the Potency result in experiment [1], in experiment [2], in experiment [3], in experiment [4] and in experiment [5] was “inactive” each time.
For the molecule `CCCCCCCCCCCCCCC(=O)NC(CO)CCCCCCCCCCCCCC` (centres undefined), the Potency entry in experiment [1], in experiment [2], in experiment [7], in experiment [4] and in experiment [5] was “inactive” each time.
For the molecule `Cc1ccc(C(C)NC(=O)[C@@H](NC(=O)OC(C)C)C(C)C)cc1` (some centres undefined), the Potency in experiment [1] was 21.6 µM (active); in experiment [2], 35.5 µM (active); in experiment [7] it was 56.2 µM (active); in experiment [5], 3.55 µM (active). In addition, the Potency entry in experiment [4] is “inactive”.
Turning to `Cn1c(=O)c2c(ncn2CCO)n(C)c1=O`, the Potency entry in experiment [1], in experiment [2], in experiment [3], in experiment [4] and in experiment [5] was “inactive” each time.
Turning to `Cc1ccccc1C(N)=O`, the Potency entry in experiment [1], in experiment [3], in experiment [4] and in experiment [5] was “inactive” throughout. Also, the Potency in experiment [2] is 56.3 µM (active).
`O=C(Cl)c1ccccc1[N+](=O)[O-]`: the Potency result in experiment [1] and in experiment [4] was “inactive” each time. In addition, in experiment [7], the Potency was 72.7 µM (active).
In the case of `O=C(O)CCCCCC(=O)O`, the Potency entry in experiment [1], in experiment [7], in experiment [3], in experiment [6], in experiment [4] and in experiment [5] was “inactive” in each case.
`CC(N)CCCC(C)(C)O` (centres undefined): the max activation in experiment [8] is -1.43%. In addition, the Potency result in experiment [7] and in experiment [4] was “inactive” in each case.
For `CN1CCOC(c2ccccc2)c2ccccc2C1` (centres undefined), the max activation in experiment [8] is -1.81%. The Potency result in experiment [4] was “inactive”.
For `CCCCCCCCCOC(=O)c1ccccc1C(=O)OCCCCCCCCC`, the Potency is 19.3 µM (active) in experiment [1]; 39.8 µM (active) in experiment [7]; 39.8 µM (active) in experiment [3]; 35.5 µM (active) in experiment [6]; 7.95 µM (active) in experiment [5]. Further, the Potency result in experiment [4] is “inactive”.
`CNCCS(=O)(=O)O`: the Potency result in experiment [2], in experiment [7], in experiment [4] and in experiment [5] was “inactive” in each case. In addition, the Potency in experiment [6] was 35.9 µM (active).
For the molecule `CC(=O)CC(=O)OC(C)(C)C`, the Potency entry in experiment [2], in experiment [7], in experiment [4] and in experiment [5] was “inactive” throughout.
Regarding `CC1=C(C(=O)O)N2C(=O)[C@@H](NC(=O)[C@H](N)C3=CCC=CC3)[C@H]2SC1`, the Potency entry in experiment [1], in experiment [6], in experiment [4] and in experiment [5] was “inactive” in each case.
In the case of `CC(C)C[C@@H]1[C@H](c2ccccc2)OC(=O)N1CCCN1CCCCCC1`, the Potency in experiment [2] was 0.436 µM (active); in experiment [7], 2.75 µM (active). Moreover, the Potency result in experiment [6] and in experiment [4] was “inactive” throughout.
